# PubChem BioAssay (NCATS)
# Values without a mark were called inactive. Inconclusive results are not listed. Activity calls are given as the source filed them. Unless noted, calls come from the whole dose curve; as a rule, active = well fitted curve in either direction with a large enough effect (not every such curve was filed as active); inconclusive = small, poorly fitted or top-dose-only effect, or another doubt; inactive = flat fitted curve, though single readings scatter.
# Assays:
# [1] = Cell Viability - BJ (AID 421; calls by dose curve;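 note: potency is the fitted concentration of half-maximal effect; cells exposed to compound for 40 hours at 37 °C before readout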); conditions: BJ fibroblast viability, qHTS
# In short: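 Luminescent ATP signal (CellTiter-Glo, 20 min at room temperature) served as the read-out of viable BJ cells after 40 hours of compound treatment. Responses were scaled between DMSO and 100 uM tamoxifen, and AC50 values were obtained by Hill modeling.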
# [2] = target: Mitogen-activated protein kinase 10 (Mus musculus) (UniProt Q61831); test: JNK3 AlphaScreen Assay (AID 530); conditions: JNK3 lysate, c-Jun phosphorylation; series mostly up to 25.6 µM;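 note: kinase came from lysate of stimulated human HepG2 cells; signal reports phosphorylation of biotinylated GST-cJun 1-79 at Ser73 with 10 µM ATP; % is set by controls: 0 for no effect and ±100 for the full control effect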
# In short: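 Biotinylated GST-cJun(1-79) served as substrate for JNK3 in HepG2 lysates stimulated with IL-1beta and TNF-alpha. ATP was 10 uM final, pH 7.6. Ser73 phosphorylation was quantified by AlphaScreen (680 nm excitation).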
# [3] = Cell Viability - N2a (AID 540; active = well fitted curve in the direction sought with a large enough effect; an effect the other way counts as inactive or inconclusive; note: nearly all actives have a fitted effect of over 45% in size; note: potency is the fitted concentration of half-maximal effect;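 for activity change, negative = cytotoxicity: plate controls were DMSO alone for no effect and tamoxifen control for full effect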); conditions: N2a mouse neuroblastoma cell viability; series mostly up to 92.2 µM
# In short: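 N2a mouse neuroblastoma, 1500 cells/well, 5 hr settle; compound 40 hr, 37 °C; CellTiter-Glo 20 min RT; luminescence; Hill-fit AC50.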
# [4] = Cell Viability - NIH 3T3 (AID 541; active = well fitted curve in the direction sought with a large enough effect; an effect the other way counts as inactive or inconclusive;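 note: plate controls were DMSO alone for no effect and tamoxifen positive control for full effect; nearly all actives have a fitted effect of over 25% in size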); conditions: NIH 3T3 cell viability, qHTS; activity change, negative = cytotoxicity: at 92.2 µM (top of the series)
# In short: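 qHTS format; 40 hr compound exposure, 37 °C; CellTiter-Glo luminescence (cellular ATP) read-out after 20 min at RT. Decrease in ATP = cytotoxicity; AC50 from standard Hill fit.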
# [5] = Cell Viability - H-4-II-E (AID 543; active = well fitted curve in the direction sought with a large enough effect; an effect the other way counts as inactive or inconclusive; note: nearly all actives have a fitted effect of over 35% in size; note: potency is the fitted concentration of half-maximal effect); conditions: H-4-II-E rat hepatoma viability; series mostly up to 92.2 µM
# In short: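 qHTS, rat hepatoma H-4-II-E, 1500 cells/well; 40 hr compound exposure, 37 °C; CellTiter-Glo ATP luminescence after 20 min RT; AC50 by standard Hill fit.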
# [6] = Cell Viability - SH-SY5Y (AID 544; active = well fitted curve in the direction sought with a large enough effect; an effect the other way counts as inactive or inconclusive; note: nearly all actives have a fitted effect of over 55% in size; note: potency is the fitted concentration of half-maximal effect;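 for viability change, negative = cytotoxic: 0% = DMSO alone and -100% = 100 µM tamoxifen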); conditions: SH-SY5Y neuroblastoma cell viability; viability change, negative = cytotoxic: at 92.2 µM (top of the series)
# In short: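 SH-SY5Y, 1500 cells/well, 5 hr pre-incubation 37 °C; cpd 40 hr 37 °C; CellTiter-Glo 20 min RT; luminescence (ATP) read. qHTS concentration-response, Hill fit → AC50. Tamoxifen, doxorubicin as positive controls.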
# [7] = Cell Viability - Mesenchymal (AID 546; active = well fitted curve in the direction sought with a large enough effect; an effect the other way counts as inactive or inconclusive;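 note: cells exposed to compound for 40 hours before reading; 0% = DMSO only and -100% = 100 µM tamoxifen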); conditions: mesenchymal cells viability, qHTS; series mostly up to 91.7 µM
# In short: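 In this qHTS cytotoxicity format, glomerulus-derived human mesenchymal kidney cells received compound for 40 hr, then luciferase-based ATP quantitation. Concentration-response data were fitted with the Hill equation.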
# [8] = AP1 Signaling Pathway (AID 357); conditions: ME-180 AP-1-bla reporter, EGF-induced, beta-lactamase ratio, 5 h; series mostly up to 17.2 µM;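 note: ME-180 reporter cells stimulated with EGF at its EC50 level; % is set by controls: 0 for no effect and ±100 for the full control effect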
# In short: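 Titration-series screen for positive or negative modulators of EC50 EGF-induced signaling in ME-180 cells carrying an AP-1-driven beta-lactamase reporter. After 5 hours at 37 degrees Celsius, CCF4 460nm/530nm emission ratio gave %Activity; AC50 values derived.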
# [9] = NFAT Signaling Pathway (AID 444); conditions: Jurkat NFAT-bla M1, carbachol, beta-lactamase ratio, 5 h; at 17.2 µM (top of the series) unless noted;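 note: carbachol stimulus at about its EC50 of 1 µM final; % is set by controls: 0 for no effect and ±100 for the full control effect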
# In short: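 Jurkat cells carrying an NFAT-driven β-lactamase reporter and co-transfected muscarinic M1 receptor were treated with compound plus carbachol (1 uM final, an EC50 level) for 5 h at 37 °C. CCF4 loading followed for 1 h at RT; 460/530 nm ratio gave %activity.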
# [10] = Stat Signaling Pathway (AID 446); conditions: ME-180 (cervical carcinoma) SIE beta-lactamase reporter, IL-6 stimulated, 5 h; series mostly up to 17.2 µM;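 note: ME-180 cervical cancer cells given 40 pM IL-6 alongside compound; SIE-controlled beta-lactamase reporter measured as 460/530 nm FRET emission ratio; % is set by controls: 0 for no effect and ±100 for the full control effect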
# In short: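 Compound effects on IL-6-induced STAT reporter activity were measured in ME-180 cells. After overnight culture, cells were co-treated with 40 pM IL-6 for 5 hrs before beta-lactamase substrate loading at room temperature.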
# [11] = target: Glucocorticoid receptor (Homo sapiens) (UniProt P04150); test: GR-GFP Redistribution (AID 450;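 active = compounds whose dose series gives a full or clear partial fitted curve of increased nuclear translocation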; note: potency is the fitted concentration of half-maximal effect); conditions: U2OS GR-GFP nuclear translocation, laser cytometry, 2 h
# Sequence of Glucocorticoid receptor (Homo sapiens) (P04150 whole entry, looked up, the tested form may be a part): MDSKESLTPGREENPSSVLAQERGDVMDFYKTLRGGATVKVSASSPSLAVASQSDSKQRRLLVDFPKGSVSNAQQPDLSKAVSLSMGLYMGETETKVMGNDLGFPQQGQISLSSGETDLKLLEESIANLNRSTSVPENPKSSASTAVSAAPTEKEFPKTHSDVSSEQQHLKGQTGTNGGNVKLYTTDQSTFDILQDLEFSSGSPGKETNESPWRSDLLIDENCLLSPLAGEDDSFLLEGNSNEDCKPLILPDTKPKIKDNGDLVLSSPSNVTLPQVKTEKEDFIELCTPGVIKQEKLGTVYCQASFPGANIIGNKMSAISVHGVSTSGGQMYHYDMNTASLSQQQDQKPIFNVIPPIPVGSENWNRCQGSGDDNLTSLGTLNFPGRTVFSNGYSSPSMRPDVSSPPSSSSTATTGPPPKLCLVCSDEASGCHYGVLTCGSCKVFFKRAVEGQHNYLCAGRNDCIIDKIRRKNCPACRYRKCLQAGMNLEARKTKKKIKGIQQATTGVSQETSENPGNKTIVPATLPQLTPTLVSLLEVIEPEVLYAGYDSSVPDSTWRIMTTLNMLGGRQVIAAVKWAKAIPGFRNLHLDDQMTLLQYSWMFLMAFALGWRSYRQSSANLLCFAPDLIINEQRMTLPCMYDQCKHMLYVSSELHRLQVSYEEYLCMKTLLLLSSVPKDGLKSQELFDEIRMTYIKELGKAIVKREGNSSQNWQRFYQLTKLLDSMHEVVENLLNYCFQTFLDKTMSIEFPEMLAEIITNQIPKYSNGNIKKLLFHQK
# [12] = Cell Viability - Jurkat (AID 426;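 active = dose-dependent loss of cell ATP signal giving a full or clear fitted curve, ranked by lower potency value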;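 note: potency is the fitted concentration of half-maximal effect; cells exposed to compound for 40 hours at 37 °C before ATP read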); conditions: qHTS
# In short: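 Luminescent ATP read-out (CellTiter-Glo, 20 min at room temperature) after 40 hr compound exposure at 37 °C of Jurkat E6-1 cells, 5000/well. Decreased ATP taken as cytotoxicity; AC50 from standard Hill equation.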
# [13] = Cell Viability - Hek293 (AID 427;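 active = compounds whose dose-response curve shows a full or clear partial loss of cell viability, called from curve shape rather than a numeric limit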;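 note: potency is the fitted concentration of half-maximal effect; cells exposed to compound for 40 hours at 37 °C before reading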); conditions: qHTS
# In short: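 Luminescent ATP read-out (CellTiter-Glo, 20 min RT) after 40 hr compound exposure at 37 °C in complete medium. Signal normalized to DMSO (basal) and 100 uM tamoxifen (100% inhibition); concentration-response fitted with the standard Hill equation to give AC50.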
# [14] = Cell Viability - MRC5 (AID 434; calls by dose curve;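 note: potency is the fitted concentration of half-maximal effect; cells exposed to compound for 40 hours at 37 °C; potency reflects cytotoxicity seen as loss of intracellular ATP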); conditions: MRC5 lung fibroblast viability, qHTS
# In short: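 Decrease in intracellular ATP, quantified by luciferase light output, reflects compound toxicity toward MRC5 cells exposed for 40 hr in complete culture medium. Concentration-response curves, scaled between DMSO and 100 uM tamoxifen, gave AC50 values.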
# [15] = Cell Viability - SK-N-SH (AID 435; calls by dose curve; note: potency is the fitted concentration of half-maximal effect); conditions: SK-N-SH neuroblastoma cell viability qHTS
# In short: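 qHTS cytotoxicity: CellTiter-Glo ATP luminescence after 40 h compound exposure of human neuroblastoma SK-N-SH cells at 37 °C. AC50 derived by Hill-equation fitting, with DMSO as basal and 100 uM tamoxifen as full inhibition.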
# [16] = Cell Viability - HUV-EC-C (AID 542; active = well fitted curve in the direction sought with a large enough effect; an effect the other way counts as inactive or inconclusive; note: % is set by controls: 0 for no effect and ±100 for the full control effect; nearly all actives have a fitted effect of over 35% in size); conditions: HUV-EC-C endothelial cell viability, qHTS; series mostly up to 92.2 µM
# In short: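 Luminescent ATP read-out (CellTiter-Glo, 20 min room temperature) after 40 hr compound treatment of HUV-EC-C cells at 37 °C. Concentration-response data fitted with the standard Hill equation to give AC50; tamoxifen and doxorubicin served as positive controls.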
# [17] = Cell Viability - Renal Proximal Tubule (AID 545; active = well fitted curve in the direction sought with a large enough effect; an effect the other way counts as inactive or inconclusive;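 note: 0% = DMSO only and -100% = 100 µM tamoxifen; nearly all actives have a fitted effect of over 40% in size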); conditions: renal proximal tubule cells viability, primary cells of rat origin; series mostly up to 91.7 µM
# In short: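 Viability taken as intracellular ATP (CellTiter-Glo luminescence) after 40 hr, 37 °C compound treatment of primary proximal tubule cells from rat kidney, 1000 cells/well; Hill-equation fits of qHTS concentration-response data gave AC50.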
# [18] = target: Glucocorticoid receptor (Homo sapiens) (UniProt P04150); test: GR-EFC Redistribution (AID 451; calls by dose curve; note: potency is the fitted concentration of half-maximal effect); conditions: CHO-K1 GR-EFC translocation, beta-gal luminescence, 2 h
# In short: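 CHO-K1 cells stably expressing nuclear-localized β-gal enzyme acceptor and GR fused C-terminally to the enzyme donor fragment; ligand-driven nuclear translocation restores β-gal by complementation. Compounds titrated up to 46 uM final, 2 h at 37 °C; luminescence read.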
# [19] = target: Cytochrome P450 1A2 (Homo sapiens) (UniProt P05177); test: p450-cyp1a2 (AID 410; calls by dose curve; note: potency is the fitted concentration of half-maximal effect;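 for activity change, negative = inhibition: -100% = full effect of reference inhibitor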); conditions: recombinant CYP1A2, luciferin-ME demethylation, luminescence; series mostly up to 25.6 µM
# Sequence of Cytochrome P450 1A2 (Homo sapiens) (P05177 whole entry, looked up): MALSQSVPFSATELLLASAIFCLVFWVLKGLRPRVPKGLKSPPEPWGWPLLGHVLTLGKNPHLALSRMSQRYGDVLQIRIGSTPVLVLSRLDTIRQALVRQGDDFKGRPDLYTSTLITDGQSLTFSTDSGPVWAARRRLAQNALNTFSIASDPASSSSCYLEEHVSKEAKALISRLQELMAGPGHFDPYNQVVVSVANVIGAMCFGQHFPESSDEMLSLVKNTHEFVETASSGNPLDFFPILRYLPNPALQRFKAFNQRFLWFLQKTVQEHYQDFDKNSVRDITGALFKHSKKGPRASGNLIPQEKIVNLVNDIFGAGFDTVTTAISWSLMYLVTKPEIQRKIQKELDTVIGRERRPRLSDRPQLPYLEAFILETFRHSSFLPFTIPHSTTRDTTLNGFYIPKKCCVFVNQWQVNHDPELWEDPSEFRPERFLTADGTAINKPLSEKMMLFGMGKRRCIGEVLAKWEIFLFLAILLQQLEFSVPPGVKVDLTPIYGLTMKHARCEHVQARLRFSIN
# In short: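 20nM CYP1A2, 100uM Luciferin-ME (=Km), 100mM KPO4; cpd 10 min RT; +NADPH regen, 60 min RT; stop/detect 20 min; luminescence. Normalized to furafylline 57 uM = full inhibition.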
smiles,measurement,setting,value
Oc1c(Cl)cc(Cl)c(Cl)c1Cc1c(O)c(Cl)cc(Cl)c1Cl,Potency,[1],0.536 µM
same,Potency,[2],inactive
same,Potency,[3],0.794 µM (active)
same,"activity change, negative = cytotoxicity",[4],-102% (active)
same,Potency,[5],31.6 µM (active)
same,Potency,[6],15.8 µM (active)
same,outcome,[7],inactive
CC(=O)O[C@]1(C(C)=O)CC[C@H]2[C@@H]3C=C(C)C4=CC(=O)CC[C@]4(C)[C@H]3CC[C@@]21C,outcome,[8],inactive
same,"activity change, negative = inhibition",[9],-25.3%
same,outcome,[10],inactive
same,Potency,[11],0.00185 µM (active)
CCOc1ccccc1C(N)=O,Potency,[1],> 92 µM
same,Potency,[12],> 92 µM
same,Potency,[13],> 92 µM
same,Potency,[14],> 92 µM
same,Potency,[15],> 92 µM
same,Potency,[2],inactive
same,Potency,[3],inactive
same,"activity change, negative = cytotoxicity",[4],2.98%
same,outcome,[16],inactive
same,Potency,[5],inactive
same,"viability change, negative = cytotoxic",[6],-2.76%
same,outcome,[17],inactive
same,outcome,[7],inactive
C=C[C@H]1CN2CC[C@H]1C[C@@H]2[C@@H](O)c1ccnc2ccc(OC)cc12,Potency,[1],> 92 µM
same,Potency,[13],> 92 µM
same,Potency,[14],> 92 µM
same,Potency,[15],> 92 µM
same,Potency,[2],inactive
same,Potency,[3],inactive
same,outcome,[16],inactive
same,Potency,[5],inactive
same,"viability change, negative = cytotoxic",[6],-25.7%
same,outcome,[17],inactive
same,outcome,[7],inactive
CNCCCCOc1ccccc1Cc1ccccc1,Potency,[11],> 46 µM
same,Potency,[18],> 46 µM
same,Potency,[2],inactive
O=c1[nH]c(=O)n([C@H]2C[C@H](O)[C@@H](CO)O2)cc1F,outcome,[8],inactive
same,outcome,[10],inactive
same,Potency,[11],> 20.6 µM
CCCCN1C[C@H](O)[C@@H](O)[C@H](O)[C@H]1CO,outcome,[8],inactive
same,"activity change, negative = inhibition",[9],14.7%
same,outcome,[10],inactive
same,Potency,[11],> 20.6 µM
O=C1C(=O)c2ccccc2C(O)=C1C1CCC(c2ccc(Cl)cc2)CC1 (configuration not stated),outcome,[8],inactive
same,"activity change, negative = inhibition",[9],-25%
same,Potency,[2],inactive
COc1cc(C)nc(-n2nc(C)cc2OC)n1,outcome,[8],inactive
same,"activity change, negative = inhibition",[9],-6.98%
same,outcome,[10],inactive
same,Potency,[11],> 20.6 µM
same,Potency,[18],> 20.6 µM
same,Potency,[2],inactive
COc1ccc(C(=O)c2ccccc2O)c(O)c1,outcome,[8],inactive
same,"activity change, negative = inhibition",[9],-15.7%
same,outcome,[10],inactive
same,Potency,[11],> 20.6 µM
same,Potency,[18],> 20.6 µM
same,Potency,[2],inactive
CNCCc1ccccn1,Potency,[19],inactive
same,"activity change, negative = inhibition",[9],-6.53%
same,outcome,[10],inactive
same,Potency,[11],> 20.6 µM
same,Potency,[18],> 20.6 µM
same,Potency,[2],inactive
CCCCc1cc2ccccc2c(OCCN(C)C)n1,Potency,[19],0.0794 µM (active)
same,outcome,[10],inactive
same,Potency,[11],> 20.6 µM
same,Potency,[18],> 20.6 µM
same,Potency,[2],inactive
O=C(O)c1ccc(S(=O)(=O)N(Cl)Cl)cc1,Potency,[1],> 92 µM
same,Potency,[13],> 92 µM
same,Potency,[14],> 92 µM
same,Potency,[15],> 92 µM
same,Potency,[2],inactive
same,Potency,[3],inactive
same,"activity change, negative = cytotoxicity",[4],-11.9%
same,outcome,[16],inactive
same,Potency,[5],inactive
same,"viability change, negative = cytotoxic",[6],-7.18%
same,outcome,[17],inactive
same,outcome,[7],inactive
NC(=O)c1ccccc1O,Potency,[1],> 92 µM
same,Potency,[12],> 92 µM
same,Potency,[13],> 92 µM
same,Potency,[14],> 92 µM
same,Potency,[15],> 92 µM
same,Potency,[2],inactive
same,Potency,[3],inactive
same,"activity change, negative = cytotoxicity",[4],6.43%
same,outcome,[16],inactive
same,Potency,[5],inactive
same,"viability change, negative = cytotoxic",[6],4.84%
same,outcome,[17],inactive
same,outcome,[7],inactive
CC(=O)OCC(=O)[C@H]1CC[C@H]2[C@@H]3CCC4=CC(=O)CC[C@]4(C)[C@H]3CC[C@]12C,outcome,[8],inactive
same,outcome,[10],inactive
CC[C@H](c1ccc(O)cc1)[C@@H](CC)c1ccc(O)cc1,Potency,[19],12.6 µM (active)
same,outcome,[10],inactive
same,Potency,[11],> 20.6 µM
same,Potency,[18],> 20.6 µM
same,Potency,[2],inactive
c1ccc(CC2=NCCN2)cc1,outcome,[8],inactive
same,"activity change, negative = inhibition",[9],-12.4%
same,outcome,[10],inactive
same,Potency,[2],inactive
